# Compound activity deposited in PubChem BioAssay by National Center for Advancing Translational Sciences (NCATS).
# IDH1 R132H inh: qHTS for Inhibitors of mutant isocitrate dehydrogenase 1 (IDH1): qHTS; Isocitrate dehydrogenase [NADP] cytoplasmic (Homo sapiens), O75874; IDH1-R132H enzyme, NADPH consumption, diaphorase/resazurin fluorescence; Potency, µM (highest dose often 76.6 µM), inactives show top-dose activity change, negative = inhibition, hits mostly inhibitors; 390,000 tested, 0.093% active; also: potency is read from the fitted curve at half-maximal effect; % is scaled to controls: 0 for no effect and ±100 for the full control effect; nearly all actives have a fitted effect of over 65% in size
# Target sequence (O75874 whole entry R132H, stated change not applied): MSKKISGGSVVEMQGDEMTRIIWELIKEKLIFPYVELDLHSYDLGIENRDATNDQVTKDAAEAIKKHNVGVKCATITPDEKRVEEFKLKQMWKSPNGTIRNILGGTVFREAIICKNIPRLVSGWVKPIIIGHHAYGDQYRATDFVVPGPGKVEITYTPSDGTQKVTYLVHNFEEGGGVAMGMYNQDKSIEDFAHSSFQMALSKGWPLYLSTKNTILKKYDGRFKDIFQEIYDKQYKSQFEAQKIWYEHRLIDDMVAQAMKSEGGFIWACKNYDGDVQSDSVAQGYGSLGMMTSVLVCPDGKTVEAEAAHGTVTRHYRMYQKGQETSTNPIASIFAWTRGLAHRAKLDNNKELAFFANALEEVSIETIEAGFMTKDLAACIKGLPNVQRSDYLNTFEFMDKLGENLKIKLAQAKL
#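 IDH1-R132H (0.5 ug/mL) preincubated 30 min with compound, then NADPH (0.016 mM) and alpha-KG (2 mM) added; 80 min at RT, pH 7.5. Remaining NADPH coupled via diaphorase/resazurin to fluorescence (540/590 nm); concentration-response curves normalized to no-enzyme control.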
# IL2 activator: qHTS of IL-2 Activators; 360,000 tested, 0.065% active; IL-2 activation reporter assay, cell-based qHTS; stimulated with anti-CD3/CD4/CD28 beads; in transgenic mouse T cells; activation, % (series mostly up to about 46 µM); in the data active = activation above about 50%; inconclusive = mostly about 30% to 49%; also: 0% is about no effect
#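 First, unstimulated transgenic mouse T cells were exposed to compound for 60 min. Next, anti-CD3/anti-CD4-coated beads with anti-CD28 were added. Finally, after 18 h at 37 degrees C, EGFP and DsRed were imaged.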
# gsp antagonist: qHTS for Antagonists of gsp, the Etiologic Mutation Responsible for Fibrous Dysplasia/McCune-Albright Syndrome: qHTS. gsp-mutant cells, cAMP HTRF, 30 min. Potency, µM (highest dose often 76.9 µM), for inactives: at the highest dose activity change, negative = inhibition, most hits filed as inhibitors. 340,000 tested, 0.4% active; calls by dose curve; cell line not stated here;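 also: intracellular cAMP measured with PDE inhibitor Ro 20-1724 present during compound exposure; potency is read from the fitted curve at half-maximal effect; % is scaled to controls: 0 for no effect and ±100 for the full control effect; nearly all actives have a fitted effect of over 65% in size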
#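 G418-selected cells were plated in DMEM/10% FBS for 16-24 h at 37C, then treated with compounds plus the PDE inhibitor […] (300 uM solution added) for 30 min at 37C. Intracellular cAMP was measured by HTRF after 30 min lysis at room temperature.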
# gsp agonist: qHTS for Agonist of gsp, the Etiologic Mutation Responsible for Fibrous Dysplasia/McCune-Albright Syndrome: qHTS | gsp mutant cells, cAMP HTRF, 30 min | Potency, µM (titrated, usually from 76.9 µM), for the others: top-dose activation (cAMP increase), hits mostly activators | 340,000 tested, 0.13% active | AID 624287, 2012; active = well fitted activation curve with a large enough effect; inconclusive = small, poorly fitted or top-dose-only effect, or another doubt; inactive = no such curve, though single readings can be large or run the other way; cell line not stated here;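 also: phosphodiesterase inhibitor Ro 20-1724 added with compounds to block cAMP breakdown; potency is read from the fitted curve at half-maximal effect; nearly all actives have a fitted effect of over 60% in size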
#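 Cells in DMEM/10% FBS with G418 were pretreated with compounds in DMSO plus […] (300 uM stock) for 30 min at 37C. cAMP was measured by HTRF (cAMP-d2 plus anti-cAMP antibody-K) after 30 min at room temperature.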
# BRCA1 expr up: qHTS Assay to Identify Small Molecule Activators of BRCA1 Expression; 380,000 tested, 1.1% active; MCF7-BRCA1-FFLuc reporter, luminescence, 48 h; response scale: scaled: vehicle 0%, 10 µM genistein 100%; Potency, µM (series often up to 46.1 µM), for the others: at the highest dose activation, most hits filed as activators; also: potency is read from the fitted curve at half-maximal effect; nearly all actives have a fitted effect of over 80% in size
#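 Compounds are tested at multiple concentrations on MCF7 BRCA1-luciferase reporter cells seeded at 2000 per well; after 48 h, a single luminescence end-point is taken and curves fitted to the normalized data.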
# Numbers without * were called inactive; ? = inconclusive; . = no result shown; [ ] = remark or other dose. Rows were chosen to be rich in hits. Some 1.5% of all compounds tested hit in one or more screens of this group. Unless noted, calls follow the shape of the dose curve; as a rule, active = well fitted curve in the direction sought with a large enough effect; inconclusive = small, poorly fitted or top-dose-only effect, or another doubt; inactive = no such curve, though single readings can be large; an effect the other way counts as inactive or inconclusive.
SMILES,IDH1 R132H inh,IL2 activator,gsp antagonist,gsp agonist,BRCA1 expr up
CN(C)/C=N/C(=S)Nc1ccc(Cl)cc1,5.2%,-1.0,-9.0%,-23.7%[15.4 µM],?
CC(Oc1ccc2c3c(c(=O)oc2c1)CCC3)C(=O)NCC1CCC(C(=O)O)CC1 (configuration not stated),-8.4%,0.5,31.6µM*,.,21.2%
COC(=O)c1cc2oc3ccccc3c2n1CC(=O)Nc1cc(OC)cc(OC)c1,1.7%,.,.,.,.
CC(=O)c1ccc(OCc2cc(C(=O)N(C)CCOc3ccc(C)cc3)no2)cc1,0.0%,-2.9,?,-22.5%,3.98µM*
COc1ccc(-c2coc3cc(OC)ccc3c2=O)cc1,-11.0%,0.3,-5.1%,.,2.82µM*
Cc1ccc(N=Nc2c(C)[nH]n(C(N)=S)c2=O)cc1C,1.9%,1.7,6.9%,?,49.1%
COc1ccc(NC(=O)C2(C)CCN2CCc2ccccc2)cc1OC (configuration not stated),.,-0.5,.,.,6.3%
COc1ccc(NC(=O)COC(=O)Cc2c(F)cccc2Cl)cc1,9.6%,-0.5,44.7µM*,?,-0.6%
CCC(=O)N1CCc2cc(Br)cc(S(=O)(=O)CCC(=O)N3CCN(c4cccc(C(F)(F)F)c4)CC3)c21,33.7%,.,.,.,.
CC(c1ccccc1)N1C(=O)c2ccc(C(=O)Nc3ccccc3C(=O)O)cc2C1=O (configuration not stated),9.4%,-3.6,15.8µM*,-0.5%,17.1%
CC(C)C(=O)Nc1ccc2oc(-c3cc(F)c(F)cc3Cl)nc2c1,-1.2%,-2.2,9.5%,18.1%,2.82µM*
Cn1c(=O)c2nc(SCC(=O)Nc3cc(Cl)cc(Cl)c3)n(C)c2n(C)c1=O,-23.6%,.,.,.,.
CCN(CC)c1nc(C)nc2c1cnn2CCc1ccccc1,5.0%,0.1,-7.2%,-32.3%,8.91µM*
O=[N+]([O-])c1ccc2oc(/C=C/c3ccc(O)cc3)nc2c1,1.7%,-0.9,.,-46.4%,10µM*
c1ccc2oc(NC3=NCN(C4CCCCC4)CN3)nc2c1,16.2%,-0.5,3.6%,29.2%,2.82µM*
CCOc1ccc(/C=C2\CCC(C3CCCC3)C2=O)cc1 (configuration not stated),3.1%,-0.3,0.4%,1.5%,3.98µM*
CCCCN(C)C(=O)c1sc(=O)n(CC(=O)c2ccccc2OC)c1C,.,0.6,.,.,15.1%
O=C(Nc1ccccc1)c1ccc(NCCc2ccccc2)c([N+](=O)[O-])c1,3.1%,6.6,-1.1%,?,-34.2%
Cc1nn(S(=O)(=O)c2ccccc2)c(C)c1Sc1ccc([N+](=O)[O-])cc1,7.1%,-0.5,7.1%,-46.5%,-0.9%
CC(C)c1nnc(NC(=O)c2nc(SCc3ccc(F)cc3)ncc2Cl)s1,-20.6%,.,.,.,.
CN(C)/C=C1\Oc2ccc3ccccc3c2C1=O,2.9%,1.4,-0.4%,-2.5%[15.4 µM],7.08µM*
c1ccc(COc2ccc(OCCn3cncn3)cc2)cc1,1.2%,0.5,-10.4%,-9.4%,59.1%
COc1ccc(OCc2cc(C(=O)N3CCSCC3)no2)c(Cl)c1,8.3%,-7.4,4.8%,-50.7%,11.2µM*
Cc1cccc(OCC(=O)N(Cc2ccco2)c2c(N)n(Cc3ccccc3)c(=O)[nH]c2=O)c1,1.0%,0.4,50.1µM*,-30.6%,-2.7%
O=C(c1cc(COc2ccccc2)on1)N1CCCC(OCc2cccnc2)C1 (configuration not stated),9.9%,-3.2,-5.8%,-101.1%,47.3%
SMILES,IDH1 R132H inh,IL2 activator,gsp antagonist,gsp agonist,BRCA1 expr up
Cc1ccc2oc(-c3ccc(NC(=O)COc4ccccc4)cc3O)nc2c1,.,.,.,.,58.7%
O=c1oc2ccccc2nc1/C=C(\O)c1ccccc1,-2.7%,-0.5,-2.7%,?,3.55µM*
COc1cc(Cl)ccc1OCc1cc(C(=O)N2C[C@H]3CC[C@H]2C3)no1,9.2%,-2.9,-6.7%,9.9%,11.2µM*
O=C(O)CSc1ccnc2cc(Cl)ccc12,-5.0%,0.0,21.1%,20.0%[15.4 µM],-2.6%
Cc1ccc(OCC(=O)Nc2ccc3c(c2)OCO3)c(C)c1,2.0%,-3.6,-8.9%,-6.1%[15.4 µM],0.0%
CCOC(=O)c1ccc(NC(=O)c2sc3nc(N4CCOCC4)c4c(c3c2N)CCCC4)cc1,7.0%,-0.4,-2.1%,17.8µM*,-22.9%
Cc1ccc(C(=O)C2=C(O)C(=O)N(Cc3cccnc3)C2c2ccc(Cl)cc2)o1 (configuration not stated),-6.7%,-0.2,-6.2%,?,-28.0%
CC(Oc1ccc2c3c(c(=O)oc2c1)CCCC3)C(=O)NCC1CCC(C(=O)O)CC1 (configuration not stated),-8.0%,-0.6,-5.1%,-17.4%,0.4%
COc1ccc2[nH]cc(CCNS(=O)(=O)c3ccc(C)cc3)c2c1,5.7%,-1.2,-10.0%,2.7%,0.0%
CCCCc1nc2cc(C(=O)NCc3cn(C)nc3C)ccc2o1,-7.0%,-3.9,35.5µM*,6.5%,33.9%
N#CCC(=O)N/N=C\c1cc(Br)ccc1OC/C=C/c1ccccc1,0.8%,1.2,10.8%,-73.8%,8.91µM*
COc1ccc2[nH]c(C)c(C(=O)CNc3nccs3)c2c1,.,.,.,.,-31.3%
CCC(CC)C(=O)NCc1nc2cccnc2n1Cc1ccc(F)cc1,-8.0%,.,.,.,.
CC(C)c1ccc2[nH]c3nc(SCC(=O)N4CCOCC4)nnc3c2c1,6.9%,-3.7,-7.2%,-13.0%,11.2µM*
CC(C)(C)C(=O)Cn1c(=O)n(-c2ccc(Cl)c(Cl)c2)c(=O)c2c3c(sc21)CCCC3,3.1%,.,.,.,4.2%
CCn1ccc(C(=O)Nc2ncc(C)s2)n1,9.0%,-2.0,-4.7%,0.4%,?
CCc1nc(N2CCN(S(C)(=O)=O)CC2)c2c3c(sc2n1)CCCC3,-3.7%,0.0,?,0.1%,-19.7%
CCOc1ccc(NC(=O)C2CCN(S(=O)(=O)c3c(C)noc3/C=C/c3c(C)cc(C)cc3C)CC2)cc1,-3.9%,.,.,.,.
Nc1nonc1-c1noc(N2CCCCC2)n1,3.2%,-3.1,-5.8%,-17.4%,10µM*
Cc1cc(C(C)(C)C)ccc1OC(=O)C1=CC=CN2CCS(=O)(=O)N=C12,1.4%,-5.9,5.8%,30.7%,-6.3%
CCOc1ccccc1C(=O)NCC(=O)NCc1ccc(S(=O)(=O)N2CCOCC2)cc1,-2.0%,1.9,-9.6%,31.6µM*,-13.4%
CC(=O)Nc1ccc(N=Nc2c(C)[nH]n(C(N)=S)c2=O)cc1,-10.7%,1.9,-2.2%,-18.7%,10µM*
